An excerpt weighted towards active compounds, which were near 2.7% of everything screened.
ANO1 block: mouse TMEM16A channel inhibition, primary screen; Q8BHY3; HEK293 TMEM16A/YFP iodide influx fluorescence, ionomycin; 310,000 tested, 1.2% active; AID 588511; normalized B-score (activity score, 25-100; higher = stronger inhibition) at 10 µM;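 active = ratio plate-corrected score three or more library SD toward inhibition, starting fluorescence score within five deviations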;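 note: score derived from kinetic fluorescence span divided by baseline fluorescence per well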
Target sequence (Q8BHY3 whole entry, looked up): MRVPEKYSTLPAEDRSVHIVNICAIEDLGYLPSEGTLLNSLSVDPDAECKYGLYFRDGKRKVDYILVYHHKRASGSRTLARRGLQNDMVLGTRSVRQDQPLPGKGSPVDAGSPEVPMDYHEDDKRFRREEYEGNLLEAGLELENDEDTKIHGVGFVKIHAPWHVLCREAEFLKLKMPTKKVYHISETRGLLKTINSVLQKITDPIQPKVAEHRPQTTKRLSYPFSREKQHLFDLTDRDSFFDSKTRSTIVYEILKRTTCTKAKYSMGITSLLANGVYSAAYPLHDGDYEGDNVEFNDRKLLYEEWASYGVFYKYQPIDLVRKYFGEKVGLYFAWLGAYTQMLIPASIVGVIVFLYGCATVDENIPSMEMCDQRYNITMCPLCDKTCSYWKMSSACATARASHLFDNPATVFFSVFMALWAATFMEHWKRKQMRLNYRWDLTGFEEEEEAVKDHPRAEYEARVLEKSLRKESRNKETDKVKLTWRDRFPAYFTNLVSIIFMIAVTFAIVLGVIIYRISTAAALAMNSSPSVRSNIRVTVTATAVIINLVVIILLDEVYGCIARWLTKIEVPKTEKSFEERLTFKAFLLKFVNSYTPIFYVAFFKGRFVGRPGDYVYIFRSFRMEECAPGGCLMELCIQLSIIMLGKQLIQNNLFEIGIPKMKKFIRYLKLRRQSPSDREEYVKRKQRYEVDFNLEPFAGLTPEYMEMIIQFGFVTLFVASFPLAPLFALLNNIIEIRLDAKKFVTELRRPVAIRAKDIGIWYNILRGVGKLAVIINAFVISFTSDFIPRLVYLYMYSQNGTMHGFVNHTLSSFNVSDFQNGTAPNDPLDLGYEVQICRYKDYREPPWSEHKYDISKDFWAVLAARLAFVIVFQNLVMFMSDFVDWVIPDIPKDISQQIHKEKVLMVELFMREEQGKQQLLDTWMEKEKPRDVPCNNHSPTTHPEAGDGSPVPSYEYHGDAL
CHT inh: inhibits the human high affinity choline transporter. CHT-expressing cells, membrane potential dye, choline response; active compounds read low. B-score at 10 µM. AID 488975. Q9GZV3. 310,000 tested, 0.86% active;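 active = B-score over 3 SD under the library average, and starting fluorescence ratio not unusually high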;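 note: choline stimulus applied at its EC90 after an EC20 pre-addition; B-score computed on integrated fluorescence ratio after choline addition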
IDE act: activators of human insulin-degrading enzyme in cells; 340,000 tested, 0.073% active; AID 493087; P14735; HEK cells, FAbeta-B cleavage, fluorescence polarization; 0% vehicle, 100% cell-free pure enzyme wells; activation, % at 5.96 µM;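 active = activation above the mean of all tested compounds plus 3 SD, set per screening campaign, cut at about 17% in these data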
CHT allo act: allosterically activates the human high affinity choline transporter | Q9GZV3 | CHT-expressing cells, membrane potential dye, choline EC20; active compounds read high; LV-AA mutant CHT in HEK293 cells | B-score at 10 µM | 310,000 tested, 0.49% active | AID 488977;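 active = initial fluorescence not abnormally high and integrated response B-score, plate-corrected, over 3 SD above library mean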
TMEM16A act: mouse TMEM16A channel activation, primary screen; Q8BHY3; HEK293 TMEM16A/YFP-H148Q/I152L, iodide quench fluorescence; active compounds read low; B-score at 10 µM; 340,000 tested, 0.3% active; AID 623877;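 active = fluorescence-ratio B-score plate-corrected deviation score at least 3 library SD below zero, with starting fluorescence score within 5 deviations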;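 note: channel opened by trigger with iodide after compound preincubation; score built on the fluorescence ratio of max minus min over baseline; more negative score means more quench and so TMEM16A activation or potentiation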
IDE cell inh: inhibitors of human insulin-degrading enzyme in cells; HEK cells, FAbetaB cleavage, fluorescence polarization; inhibition, % at 5.59 µM; 320,000 tested, 0.41% active;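 active = percent inhibition above the average of all tested compounds plus 3 SD, set per screening campaign, cut at about 16% in these data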;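 note: IDE supplied by intact live HEK cells; FP after avidin binding of uncleaved biotin substrate so inhibition keeps polarization high; 0% = DMSO wells and 100% = 60 µM reference IDE inhibitor Ii1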
CHT block conf: confirmation of human choline transporter CHT inhibitors; CHT-expressing cells, choline membrane potential dye; LV-to-AA substituted CHT, HEK293 cells; CHT activity remaining % of control (active compounds read low), % at 10 µM; shares compounds with CHT inh; 2,400 tested, 70% active;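 active = choline transporter activity left, mean of duplicates at 10 µM, below buffer-only control mean minus 3 SD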;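 note: depolarization triggered by choline at its EC90 following an EC20 pre-addition; 0% = hemicholinium-3 full block and 100% = buffer-only control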
HEK293 CHT ctr: activity in parental HEK293 cells lacking CHT; shares compounds with CHT inh; membrane potential dye, choline response; active = decrease or increase beyond buffer ±3SD; membrane potential ratio readout (active if shifted either direction beyond buffer ±3SD; no single direction) at 10 µM; 2,400 tested, 4% active;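 note: parental cells lack the transporter so any hit is non-specific; ratio is peak minus trough fluorescence over baseline after EC90 choline challenge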
CHT act confirm: human CHT activation, confirmatory screen; shares compounds with CHT allo act; CHT-expressing cells, membrane potential dye fluorescence (FDSS); % of choline EC20–EC90 response window; HEK293 expressing CHT LV-AA mutant; choline added at its EC20; activation, % at 10 µM; 2,500 tested, 91% active; AID 504833;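 active = primary screen active, with duplicate mean activation above negative control mean plus 3 SD, cut at about 11% in these data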
HEK293 MP dye: counter-screen for CHT activators: effect in parental HEK293 cells | 2,500 tested, 62% active | ratio readout change at 10 µM, hits read low | AID 623908 | membrane potential dye fluorescence (FDSS); measured after EC20 choline addition | shares compounds with CHT allo act;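 active = duplicate-averaged ratio beyond 3 SD from buffer wells, up or down, though filed actives are nearly all decreases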
TMEM16A reconf: re-confirmation of mouse TMEM16A chloride channel inhibitors | shares compounds with ANO1 block | HEK293 TMEM16A/YFP-H148Q, iodide quench fluorescence; ionomycin added to raise cell calcium | inhibition, % at 10 µM | 2,300 tested, 39% active | AID 652189;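 active = mean duplicate percent inhibition, scaled so buffer wells are 0 and the reference blocker 100, over three buffer SD above buffer mean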
HEK293 Ca mobil: alters calcium mobilization in TMEM16A HEK293 cells, counter-screen; shares compounds with ANO1 block; TMEM16A/YFP HEK293, Fluo4 calcium mobilization; calcium response (% of ionomycin), % at 10 µM; 2,300 tested, 2% active;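 active = duplicate-averaged calcium signal over 20% of the ionomycin maximum, relative to buffer baseline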;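 note: each well's signal is peak minus trough fluorescence divided by its pre-addition baseline; 0% = buffer wells and 100% = ionomycin wells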
Parental YFP cnt: counter-screen for TMEM16A inhibitors: effect in parental YFP-HEK293 cells. 2,300 tested, under 10 active. YFP ratio F(max-min)/F0 at 10 µM. AID 652233. shares compounds with ANO1 block. iodide YFP quench, ionomycin;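 active = yellow fluorescent protein signal ratio exceeding the buffer control mean by over 5 SD of those controls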;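 note: ratio is mean of duplicate wells from kinetic YFP trace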
ClC-1 inh: rat ClC-1 inhibition, TMEM16A specificity screen; 2,300 tested, under 10 active; CHO ClC-1-YFP, iodide influx fluorescence quench; iodide control reads 0, buffer control 100; shares compounds with ANO1 block; ratio percent, % at 10 µM;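 active = duplicate-mean ratio percent above the mean of iodide-only control wells, which defines zero, plus 5 of their SD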;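 note: higher percent means stronger block of ClC-1 iodide influx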
* = called active by the depositor; i = inactive; / = no result given; ! = not active in a repeat.

SMILES	ANO1 block	CHT inh	IDE act	CHT allo act	TMEM16A act	IDE cell inh	CHT act confirm	HEK293 MP dye	others
Cc1cc(F)ccc1S(=O)(=O)Nc1ccccc1C(=O)NC1CCN(Cc2ccccc2)CC1	/	/	4	/	i	/	/	/
Cc1cc(NS(=O)(=O)c2ccc(NC(=O)c3ccc(Cl)cc3Cl)cc2)no1	i	-9.4*	-1	i	i	1	/	/	CHT block conf=13%*;HEK293 CHT ctr=i
CN(C)c1ccnc(Nc2ccc(O)cc2)c1C#N	i	i	-2	7*	i	-2	52*	-46*
CCN(CC)CCNC(=O)c1cc2c(=O)n(C)c3ccccc3c2n1C	i	i	2	i	i	6	/	/
COc1cccc(NC(=O)CN(C)C(=O)Cn2cnc3ccccc3c2=O)c1	i	i	4	i	i	-2	/	/
COc1ccc(CCNC(=O)COC(=O)/C=C/c2ccc3c(c2)OCO3)cc1OC	/	/	6	/	i	-3	/	/
COc1cccc(-c2cc(-c3cccnc3)c(C#N)c(N)n2)c1	i	i	0	i	i	5	/	/
CCN(CC)CCNc1ccc(CO)c2sc3ccccc3c(=O)c12	i	i	3	6.4*	i	1	44*	-49*
Cc1sc2nc3ccc(N4CCCC4)nn3c(=O)c2c1C	i	i	4	i	i	1	38*	-38*
COc1cccc(/C=N/Nc2c(Cl)cncc2Cl)c1O	i	i	2	i	i	-1	/	/
Cc1ccc(NC(=O)COC(=O)CNC(=O)C2CCCCC2)c(Br)c1	i	i	0	i	i	8	/	/
CN(C)S(=O)(=O)c1cccc(NC(=O)c2ccc(S(=O)(=O)N3CCCC3)cc2)c1	i	i	1	i	i	-1	/	/
O=C(Nc1ccc(C(=O)O)cc1)Nc1ccc([N+](=O)[O-])cc1	i	i	0	i	i	-3	/	/
COc1ccc(/C=C2\SC(N3CCCCC3)=NC2=O)cc1OC	i	i	0	i	i	-1	/	/
CCOC(=O)/C(C#N)=C/c1c(N2CCN(C)CC2)nc2c(C)cccn2c1=O	i	i	-3	i	i	/	46*	-48*
CN(C)c1ccc(-c2nnc(-c3ccccc3F)o2)cc1	i	i	3	i	i	-3	/	/
CN(C)S(=O)(=O)c1cc(NC(=O)COC(=O)Cc2ccc(Cl)cc2Cl)ccc1Cl	i	i	-1	i	i	-4	/	/
CN=c1scc(-c2ccc(Br)cc2)n1C	i	i	3	i	i	2	35*	-44*
Nc1nc(SCC(=O)Nc2ccccc2)[nH]c(=O)c1-c1ccccc1	i	i	-10	i	i	1	/	/
Cc1ccc(SC(C)C(=O)Nc2c(C)n(C)n(-c3ccccc3)c2=O)cc1 (centres undefined)	i	i	4	i	i	3	/	/
COC(=O)c1ccccc1NC(=O)CSc1nc(NC(=O)c2ccccc2)c2c(C)c(C)oc2n1	i	i	6	8.4*	i	-1	2	i
CCOC(=O)Nc1nc(-c2ccccc2)c(C(=O)c2ccc(Cl)cc2)s1	i	i	3	i	i	8	35*	i
CC(=O)CCc1ccc(OCCCCN2CCC(Cc3ccccc3)CC2)cc1	i	i	3	i	i	1	15*	-26*
Cc1ccc(Nc2nnc(SCC(=O)NC3CC3)s2)cc1	/	/	2	/	i	-2	/	/
Cc1nn(C2CCS(=O)(=O)C2)c(C)c1CN(C)C(=O)c1ccc(Cl)cc1 (centres undefined)	/	/	3	/	i	4	/	/
SMILES	ANO1 block	CHT inh	IDE act	CHT allo act	TMEM16A act	IDE cell inh	CHT act confirm	HEK293 MP dye	others
Cc1cccc2nc(CSC(=N)N)c(Br)n12	i	i	3	i	i	-1	28*	-38*
CN(C)Cc1cc(C(C)(C)C)cc(C(C)(C)C)c1O	i	i	0	i	i	1	/	/
CS(=O)(=O)c1cccc(C(=O)OCC(=O)NC(=O)Nc2ccccc2F)c1	/	/	2	/	i	1	/	/
COC(=O)c1ccccc1S(=O)(=O)N1CCC(C(=O)NCc2ccco2)CC1	/	/	2	/	i	0	/	/
Cc1cc(C(=O)NC(C)C2CC2)c(Cl)cc1Cl (centres undefined)	i	i	4	i	i	1	/	/
CCN(CC)CCNc1ccnc2cc(Cl)ccc12	i	i	6	7.4*	i	2	51*	-84*
C[C@H](CO)N1C[C@H](C)[C@@H](CN(C)C(=O)Nc2ccccc2)Oc2ccc(NC(=O)Cn3cnnn3)cc2C1=O	/	/	3	/	i	3	/	/
Cc1nnc2n(C)c(=O)c3c4c(sc3n12)COC(C)(C)C4	i	i	8	6.5*	i	1	74*	-72*

High-throughput results as filed in PubChem.
